Bioassay records (PubChem BioAssay)
Rows were chosen to be rich in hits. Some 4.8% of all compounds tested hit in one or more screens of this group.
HEK293 cAMP cs – counter-screen for TSHR agonists: cAMP increase in parental HEK293; parental HEK293 CNG cAMP sensor, membrane potential fluorescence; 73,000 compounds, 2.5% hits; Potency, µM (doses to about 57.1 µM), for the others: top-dose activation, usual class: activators; AID 938; also: % of control where 0% means no effect; nearly all actives have a fitted effect of over 55% in size
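Counterscreen for endogenous-receptor signalling: CNG-channel HEK 293 cells report cAMP rise by membrane depolarization. After 60 min dye equilibration with 100 uM RO 20-1724, compounds incubated 30 min before bottom-read fluorescence at 590 nm.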
ALOX15 inhib – 15-hLO (ALOX15) enzyme inhibition; purified 15hLO-1, xylenol orange hydroperoxide absorbance; Potency, µM (doses to about 57.1 µM), for the others: at the highest dose activity change, negative = inhibition, hits mostly inhibitors; 74,000 compounds, 1.4% hits; P16050; also: % is scaled to controls: 0 for no effect and ±100 for the full control effect; nearly all actives have a fitted effect of over 55% in size
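Purified human 15hLO-1 (40 nM final) in 25 mM Hepes pH 7.5, 0.01% Triton X-100 was preincubated with compound 15 min at room temperature, then reacted 6 min with 50 uM arachidonic acid; hydroperoxide detected by Fe-XO, 573/405 nm absorbance ratio.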
ERK AVP block – inhibitors of vasopressin-stimulated ERK signaling pathway; HEK293-V1b, vasopressin-stimulated pERK AlphaScreen; Potency, µM (titrated, usually from 57.5 µM), inactives show at the top dose activity, negative = inhibition, hits mostly inhibitors; 72,000 compounds, 0.99% hits; AID 995; also: % is scaled to controls: 0 for no effect and ±100 for the full control effect; nearly all actives have a fitted effect of over 55% in size
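V1b-HEK293 cells; cpd 30 min 37C; 25 nM vasopressin 5 min; lyse 10 min; AlphaScreen beads 5 hr RT. Normalized to DMSO basal and 25 nM vasopressin; AC50 by Hill fit.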
TSHR ag – TSH receptor (human) agonism; HEK293-CNG-TSHR cells (CNG channel as cAMP sensor), membrane potential dye, cAMP; Potency, µM (highest dose often 57.1 µM), without a hit: top-dose activation, actives largely listed as activators; 73,000 compounds, 0.48% hits; AID 926; active = well fitted activation curve with a large enough effect in the main read-out, with a control signal flat, not every such curve was filed as active; inconclusive = small, poorly fitted or top-dose-only effect, or a change in a side signal; inactive = no such curve, though single readings can be large or run the other way; % of control where 0% means no effect;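 also: the control signal comes from parental cells without the receptor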
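cAMP rise detected as CNG-channel membrane depolarization by fluorescent dye (emission 590 nm), 30 min after compound, following 60 min dye loading containing 100 uM RO 20-1724 at room temperature. Cells: TSHR/CNG HEK 293, with parental CNG HEK 293 as control.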
Casp1 inh – allosteric or competitive inhibitors of human caspase-1 | 75,000 compounds, 0.03% hits | AID 900 | Caspase-1 enzyme, Ac-WEHD-AFC fluorogenic rate | Potency, µM (series often up to 57.5 µM), for the others: at the highest dose activity change, negative = inhibition, hits mostly inhibitors;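 also: plate controls were vehicle for no effect and no substrate for full effect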
Caspase-7 inhib – caspase-7 (human) inhibition, allosteric or competitive. P55210. recombinant caspase-7, Ac-DEVD-AFC fluorescence rate. Potency, µM (highest dose often 57.5 µM), for inactives: at the top dose activity change, negative = inhibition, actives largely listed as inhibitors. 75,000 compounds, 0.02% hits. AID 889; active = well fitted inhibition curve with a large enough effect in the main read-out, with a control signal flat, not every such curve was filed as active; inconclusive = small, poorly fitted or top-dose-only effect, or a change in a side signal; also: % of control where 0% means no effect
Starred values were filed as active, the others as inactive; ? = inconclusive; nt = not tested or not shown; [ ] = another dose, or the depositor's remark. Unless noted, calls follow the shape of the dose curve; as a rule, active = well fitted curve in the direction sought with a large enough effect; inconclusive = small, poorly fitted or top-dose-only effect, or another doubt; inactive = no such curve, though single readings can be large; an effect the other way counts as inactive or inconclusive. Potency is read from the fitted curve at half-maximal effect.

SMILES	HEK293 cAMP cs	ALOX15 inhib	ERK AVP block	TSHR ag	Casp1 inh	Caspase-7 inhib
c1ccc(CSc2nnc(-c3ccco3)n2Cc2ccco2)cc1	20.5%	-0.9%	-4.6%	nt	-1.7%	-1.4%
O=C(O)[C@@H](c1ccccc1)N1Cc2ccccc2C1=O	?	7.94µM*	nt	?	-3.1%	-1.3%
CC1CCC2C(=O)N3CCCC3C(=O)N2C1c1ccc(Br)cc1 (stereo not given)	6.9%[11.4 µM]	5.9%[11.4 µM]	30.8%[11.5 µM]	6.4%[11.4 µM]	-0.5%[11.5 µM]	-0.4%[11.5 µM]
COc1cccc(-n2nnc3c(=O)n(Cc4cccc(C)c4)cnc32)c1	10.5%	-15.9%	nt	3.6%	1.1%	0.5%
O=C(c1cnccn1)N1CCc2ccccc21	-5.7%	15.8µM*	-29.4%	-0.5%	-1.9%	0.5%
COCC(=O)Nc1cccc(Br)c1	4.9%	-0.8%	1.1%	-3.5%	-0.3%	-1.4%
Cc1cc(C)cc(OCC(=O)Nc2cccc(-c3nnc(-c4ccco4)o3)c2)c1	25.1µM*	-9.2%	?	?	-3.6%	0.2%
Cc1oc(-c2ccccc2F)nc1CS(=O)(=O)CC(=O)N1CCN(Cc2ccccc2)CC1	19.9%	-2.8%	?	nt	1.0%	-1.6%
N=C(N)SCCc1ccc(OCc2ccc([N+](=O)[O-])cc2)cc1	-12.0%	?	?	-2.1%	3.0%	1.1%
N#Cc1ccc2ccn(CC(=O)NCc3ccccc3)c2c1	11.7%	-4.5%	-18.3%	nt	-1.8%	-1.8%
CCC(c1nnnn1Cc1ccco1)N(Cc1cc2cc(C)cc(C)c2[nH]c1=O)CC1CCCO1 (stereo not given)	20µM*	10µM*	4.3%	?	-16.7%	-16.4%
N#Cc1nc(COc2ccccc2F)oc1NCCc1ccccc1	?	-16.7%	-13.2%	?	-17.1%	-19.0%
COc1ccccc1NC(=O)N(Cc1ccco1)Cc1cc2ccc(C)c(C)c2[nH]c1=O	16.3%	-24.5%	-20.3%	18.8%	?	-4.6%
Cc1cc(Cl)ccc1OC(C)C(=O)Nc1ccccc1N1CCOCC1 (stereo not given)	25.1µM*	-21.8%	17.1%	?	2.1%	-0.6%
O=C(C1CC1)N1CCc2cc(S(=O)(=O)NCC3COc4ccccc4O3)ccc21 (stereo not given)	?	-15.1%	-8.3%	?	-3.5%	-0.4%
COc1ccc(OCC(=O)Nc2cccc(-c3nc4ccccc4o3)c2)cc1	?	-9.4%[11.4 µM]	?	?	-2.8%	-0.5%
CCOc1ccc2nc(NC(=O)C(CCSC)NS(=O)(=O)c3cccs3)sc2c1 (stereo not given)	6.2%	15.8µM*	?	-8.9%	-3.7%	-2.1%
Cc1ccc(CNC(=O)C2c3ccccc3C(=O)N(C)C2c2c[nH]c3ccccc23)o1 (stereo not given)	25.1µM*	?	-26.6%	?	-2.6%	-1.0%
COc1ccc(Oc2ncc3nc(C)c(=O)n(CCC#N)c3n2)cc1	?	4.3%	-3.1%	?	-0.4%	-2.1%
COc1ccc(-n2nnc3c(SCC(=O)N4CCN(c5ccccc5)CC4)ncnc32)cc1	?	-0.5%	nt	?	-2.4%	0.0%
Clc1ccccc1-c1nccc(NCc2cccs2)n1	?	-0.8%	15.8µM*	?	-7.0%	-6.4%
Cc1noc(C)c1-c1cncnc1Nc1ccccc1	19.5%	?	?	3.4%	0.4%	-0.5%
COc1cc(/C=C/C(=O)c2cccs2)cc(OC)c1OC	nt	0.9%[25.6 µM]	17.6%	nt	-13.6%	?
c1ccc2c(NCCN3CCOCC3)nc(-c3ccc4c(c3)OCO4)nc2c1	-90.3%	-9.8%	?	?	-16.5%	-22.0%
O=C(O)c1ccc(S(=O)(=O)c2ccc3c(c2)C(=O)N(CC2CCCO2)C3=O)cc1 (stereo not given)	20µM*	8.3%	-9.4%	?	-2.4%	-1.0%
SMILES	HEK293 cAMP cs	ALOX15 inhib	ERK AVP block	TSHR ag	Casp1 inh	Caspase-7 inhib
O=C(CSCc1nc2ccccc2[nH]1)N1CCN(c2cccc(Cl)c2)CC1	?	9.3%	25.1µM*	?	-6.8%	-5.9%
CN1CCN(c2ncncc2-c2ccc(N(C)C)cc2)CC1	1.3%	-17.1%	?	3.9%	-1.4%	-1.6%
Cc1ccc(-c2cc(-c3cccc(F)c3)n[nH]2)c(O)c1	-6.3%	nt	-12.7%	-11.4%	?	-17.6%
C=CCn1c(Cc2csc(N)n2)nnc1SCC(=O)OCC	3.7%	11.6%	-7.9%	-1.1%	0.0%	-1.1%
CC1CN(C(=O)c2cccs2)CCN1C(=O)c1cccs1 (stereo not given)	31.6µM*	63.5%	2.8%	?	-1.2%	-1.0%
CC(=O)Nc1ccc(-c2ccccc2)s1	-3.6%	-1.3%	12.9%	-1.4%	-1.2%	2.0%
CN(C)S(=O)(=O)c1cccc(-c2nnc(SCc3cc(Cl)cc4c3OCOC4)n2N)c1	21.4%	12.6µM*	-8.5%	6.9%	-0.8%	-3.1%[0.00368 µM]
CCC(c1nnnn1C1CCCC1)N1CCN(c2ccccc2F)CC1 (stereo not given)	?	5.8%	-10.2%	?	-0.6%	1.8%
O=C1CC(c2ccc3c(c2)OCO3)CN1 (stereo not given)	4.5%	5.1%	-7.8%	9.3%	-0.1%	-0.2%
COc1ccc(-c2nc(C#N)c(NC(C)c3ccccc3)o2)cc1OC (stereo not given)	-13.4%	-13.5%	15.8µM*	21.3%	-2.9%	-0.6%
CC(C)CCn1c(N)c(S(=O)(=O)c2cccs2)c2nc3ccccc3nc21	13.3%	?	-16.5%	12.6µM*	?	-26.9%
Cn1c(C(=O)NCc2cccnc2)cc2sc(Cl)cc21	25.1µM*	0.7%	nt	?	-3.8%	0.3%
CCCCNC(=O)CN1C(=O)C(CC)Oc2ccc(Cl)cc21 (stereo not given)	10µM*	3.6%	-3.3%	?	1.5%	-0.2%
Clc1ccc(C2=Nn3c(nnc3-c3n[nH]c4c3CCC4)SC2)cc1	25.1µM*	2.3%	-7.1%	?	-4.4%	-2.3%
CCOC(=O)C1CCN(CC(=O)Nc2c(C(=O)OC)[nH]c3ccc(Cl)cc23)CC1	?	-6.1%	25.1µM*	?	-1.2%	-4.6%
COC(=O)N1CCC2(CCCN(C(=O)Nc3cccc(F)c3)C2)CC1	-4.2%	8.8%	28.1%	1.4%	-2.3%	0.5%
